Source: PubChem BioAssay
HTT-AS act – activates huntingtin-antisense promoter activity | Potency, µM (series often up to 57.5 µM), for inactives: at the highest dose activity change, positive = activation, usual class: activators | 0.24% of 48,000 active | AID 1508624 | HEK293 HTT-AS promoter firefly luciferase reporter, 24 h; response scale: percent change from vehicle, -100% = no light; note: potency is the fitted concentration of half-maximal effect; nearly all actives have a fitted effect of over 55% in size
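Firefly luciferase signal from promoter-reporter HEK293 cells was scaled between vehicle (0%) and zero RLU (-100%). Compounds were tested at final concentrations of up to 57.5 uM over 24 h at 37 degrees C. PTC124 at 50 uM final served as control inhibitor.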
GPR32 ag – activates human resolvin D1 receptor GPR32; CHO-K1 GPR32 beta-arrestin PathHunter luminescence, 90 min; zero percent set by DMSO-only wells; activation, % at 76.9 µM; 2.5% of 48,000 active; AID 1346428; O75388;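 active = activation of at least 60% and not above a set upper limit, about 1 call in 100 departs from these limits; inconclusive = activation of 40% to 60%, or above that upper limit; inactive = activation under 40%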; note: 0% is about no effect
Target sequence (O75388 whole entry, looked up): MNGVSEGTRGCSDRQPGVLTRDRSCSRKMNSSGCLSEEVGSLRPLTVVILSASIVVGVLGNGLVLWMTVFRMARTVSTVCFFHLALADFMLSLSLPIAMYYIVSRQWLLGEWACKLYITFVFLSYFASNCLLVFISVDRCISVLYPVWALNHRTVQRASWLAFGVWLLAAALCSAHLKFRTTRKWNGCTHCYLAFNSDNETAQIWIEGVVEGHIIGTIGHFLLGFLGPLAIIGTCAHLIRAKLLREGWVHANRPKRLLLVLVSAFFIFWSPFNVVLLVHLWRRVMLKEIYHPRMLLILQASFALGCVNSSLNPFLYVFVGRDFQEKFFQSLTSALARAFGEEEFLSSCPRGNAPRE
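Beta-arrestin recruitment read-out: luminescence from complemented beta-Gal in CHO-K1 GPR32 PathHunter cells, measured 1 h after detection reagent at ambient temperature following 90 min compound exposure at 37 °C; DMSO served as basal (EC0) control.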
HTT prom inh – inhibits huntingtin promoter activity; HEK293 HTT promoter firefly luciferase reporter, 24 h; Potency, µM (highest dose often 57.5 µM), inactives show at the top dose activity change, negative = inhibition, actives largely listed as inhibitors; 0.93% of 48,000 active; AID 1508623; note: potency is the fitted concentration of half-maximal effect; nearly all actives have a fitted effect of over 50% in size
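Luminescence was read after Dual-Glo reagent and a 10 min room-temperature incubation. Values were normalized to vehicle (0% activity) and zero RLU (-100% activity). Reporter HEK293 cells had been exposed to compounds (up to 57.5 uM final) for 24 h.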
* hit, by the source's call; ? = inconclusive; · = no result shown; [ ] = another dose, or the depositor's remark. Rows were chosen to be rich in hits. Some 3.7% of all compounds tested hit in one or more screens of this group. Unless noted, calls come from the whole dose curve; as a rule, active = well fitted curve in the direction sought with a large enough effect; inconclusive = small, poorly fitted or top-dose-only effect, or another doubt; inactive = no such curve, though single readings can be large; an effect the other way counts as inactive or inconclusive.

SMILES	HTT-AS act	GPR32 ag	HTT prom inh
COc1cc2ccccc2cc1C(=O)Nc1cc(-c2nc3ccccc3o2)ccc1C	14%	8	17%
COc1ccc(C(=O)Nc2nc3ccccc3n2CCOc2ccc(Cl)cc2)cc1	2%	-26	17%
COc1ccc(-c2nnc(SCC(=O)Nc3ccc(C)c(C)c3)s2)cc1	18%[11.5 µM]	115*	-16%
CN(c1nnc(NC(=O)Nc2ccccc2C(F)(F)F)s1)C1CCCCC1	19%	-28	-13%
Cc1ccc(Cl)cc1NC(=O)c1ccc(NC(=O)N2CCSc3ncccc32)cc1	-15%	-6	?
COc1ccc2c(Oc3ccc(NC(=O)c4c(C)n(CC(C)(C)O)n(-c5ccccc5)c4=O)cc3F)ccnc2c1	-39%	·	?
c1ccc(N2CCN(c3ncnc4c3nc3n4CCCCC3)CC2)cc1	-53%	?	?
Cc1ccc(C2C=C(c3ccccc3)Nc3nc(NS(=O)(=O)c4ccccc4)nn32)cc1 (stereo unspecified)	-10%	?	-6%
Cc1ccc(C)c(Nc2nn3c(=O)c4ccc(C(=O)NCCc5ccccc5)cc4nc3s2)c1	-3%	74*	8%
Cc1cc(Nc2cccc(Cl)c2)nc2ccc(NC(=O)COc3ccc(Cl)cc3)cc12	-6%	37	-2%
O=C(Cc1ccc(Cl)cc1)Nc1ccc2oc(-c3ccccc3)nc2c1	21%	13	18%
COc1ccc2c(CNCCc3ccc(SC)cc3)c(C(=O)O)n(Cc3ccc(F)cc3)c2c1	-33%	115*	?
Cc1nc(-c2cccnc2)sc1CCNS(=O)(=O)c1ccc(F)cc1	-13%	2	-11%
Cc1noc(C)c1S(=O)(=O)Nc1ccc(C(=O)Nc2ccc(C(C)C)cc2)cc1	-22%	91*	-26%
COc1cc(Nc2nc(SCC(=O)c3ccc(Cl)c(Cl)c3)nc3ccccc23)cc(OC)c1	-36%	-25	-24%
CCc1nc2ccccc2n1CCCCOc1ccc(C)cc1	-37%	?	?
COc1cc(CNCCSc2nnnn2C)cc(Cl)c1OCc1ccccc1	-27%	89*	-21%
CCOc1ccccc1NC(=O)c1cc2ccc3cccnc3c2[nH]1	?	1	38%
O=C(COc1ccccc1F)Nc1ccc2nc(SCCOc3ccccc3)sc2c1	-20%	99*	-14%
CC(C)c1nn2c(=O)cc(COC(=O)c3ccccc3NC(=O)c3cccc(Cl)c3)nc2s1	1%	-16	-15%
CSc1ccc(CNC(=O)Cn2nc(N3CCN(c4ccccc4)CC3)ccc2=O)cc1	-19%	95*	-1%
CCOc1ccn(-c2ccc(F)cc2)c(=O)c1C(=O)Nc1ccc(Oc2ccnc(N)c2Cl)c(F)c1	-16%	·	-9%
CCOC(=O)c1c(NC(=O)c2ccc(S(=O)(=O)N3CCC(C)CC3)cc2)sc2c1CCN(C(C)C)C2	-18%	78*	-32%
NC1(Cc2ccc(Cl)cc2)CCN(c2ncnc3[nH]ccc23)CC1	-36%	·	?
CCc1ccc(C2Sc3ccccc3NC3=C2C(=O)c2ccccc23)cc1 (stereo unspecified)	-1%	-58	?
SMILES	HTT-AS act	GPR32 ag	HTT prom inh
Cc1cc2n(n1)CCCN2C(=O)Nc1ccc(Cl)cc1	?	108*	23%
COc1ccc(Nc2nc3ccccc3nc2NS(=O)(=O)c2ccc(Cl)cc2)cc1OC	-42%	118*	?
COc1ccc(Nc2cc(C)nc(-n3nc(C)cc3C)n2)cc1Cl	-75%	-17	13µM*
C=CCn1c(=O)c2cnc(Nc3ccc(N4CCN(C)CC4)cc3)nc2n1-c1cccc(C(C)(C)O)n1	-38%	·	?
O=C(NNC(=O)c1ccc(CNS(=O)(=O)c2ccc(F)c(Cl)c2)cc1)c1ccccc1	23%	·	31%
CC(=O)Nc1ccc2nc(SCCOc3ccc(C)cc3)sc2c1	-7%	45	-6%
COc1ccc(C(=O)Nc2ccc(S(=O)(=O)N(Cc3ccccc3)c3ccccc3)cc2)cc1	-38%	-1	5µM*
CCCCCCOC(=O)N=C(N)c1ccc(NCc2nc3cc(C(=O)N(CCC(=O)OCC)c4ccccn4)ccc3n2C)cc1	-24%	·	-19%
CCOC(=O)c1c(NC(=O)COc2ccc(Br)cc2)sc(C(C)=O)c1C	6%	-6	-21%
COc1cccc2cc(C(=O)NCCc3c(C)[nH]c4ccc(F)cc34)c(=O)oc12	5%	16	8%
O=C1OC2(c3ccccc31)c1cc(Br)c(O)c(Br)c1Oc1c2cc(Br)c(O)c1Br	-10%	68*	2%
Cc1cccc(N2CCN(C(=O)C3CCN(S(=O)(=O)c4ccc5c(c4)oc(=O)n5C)CC3)CC2)c1C	-43%	8	?
COc1ccc(-c2cc3nc(C)c(CCC(=O)Nc4ccccc4C(C)=O)c(C)n3n2)c(OC)c1	-76%	29	14µM*
O=C(CCCCCCNC(=O)c1cnc(N(c2ccccc2)c2ccccc2)nc1)NO	?	·	193%
COc1ccccc1C(=O)NCCc1csc(-c2ccc(C(F)(F)F)cc2)n1	-37%	12	?
COc1ccc(Cl)cc1N(C)C(=O)C(=O)Nc1ccc2nc3n(c(=O)c2c1)CCCCC3	-11%	80*	-11%
Cn1c(=O)oc2cc(S(=O)(=O)NC(Cc3ccccc3)C(=O)Nc3ccc(F)c(Cl)c3)ccc21 (stereo unspecified)	8%	2	-22%
CCN(CC)CCOc1ccc(Nc2ncc3cc(-c4c(Cl)cccc4Cl)c(=O)n(C)c3n2)cc1	-33%	·	?
CCOc1ccc(CC(=O)NCCc2csc(-c3ccc(Cl)cc3)n2)cc1	-26%	88*	?
CC(=O)c1ccc(NC(=O)c2nc(-c3ccccc3)n(-c3ccccc3)n2)cc1	-14%	-10	-2%
COc1cc2c(cc1OC)C(COc1ccc3c(C)cc(=O)oc3c1)N(C(=O)c1ccccc1C)CC2 (stereo unspecified)	-2%	-1	-17%
Cc1ccc2oc(C(=O)Nc3c(C(=O)Nc4ccccc4)oc4ccccc34)cc(=O)c2c1	2%[11.5 µM]	7	-13%[11.5 µM]
CCOc1ccccc1NC(=O)c1c(NC(=O)c2ccncc2)sc2c1CCC(C(C)(C)C)C2 (stereo unspecified)	0%	113*	-1%
COCCCOc1ccnc(CS(=O)c2nc3ccccc3[nH]2)c1C (stereo unspecified)	13%	11	15%
COc1ccc(NC(=O)C2CCCN(c3nnc(C)c4c(C)n(-c5ccccc5)nc34)C2)cc1Cl (stereo unspecified)	-37%	4	?
SMILES	HTT-AS act	GPR32 ag	HTT prom inh
COC(=O)c1ccc(NC(=O)CSc2nc3ccc(OC)cc3[nH]2)cc1	?	48	0%
CCC(=O)N[C@H]1CC[C@H](C(=O)N(C)c2ccc(-c3nc4ccccc4o3)cc2)C1	-13%	·	-9%
CC[C@@H](C)[C@H](NC(=O)[C@H](CC1CCCCC1)NC(=O)c1ccno1)C(=O)N1CCC2(CCc3ccccc32)CC1	-21%	·	-9%
COc1ccccc1N1CCN(S(=O)(=O)c2cc(C(=O)Nc3ccc(Oc4ccccc4)cc3)ccc2F)CC1	-42%	-3	1.4µM*
Cc1cc(Br)ccc1NC(=O)COc1cc(=O)n(C)c2ccccc12	-22%	-4	-18%
COc1ccc(CCNC(=O)CSc2cn(CCNC(=O)c3ccccc3F)c3ccccc23)cc1OC	-27%	80*	-30%
Cc1cc(-n2c(C)nc3ccccc3c2=O)ccc1NC(=O)c1ccccc1[N+](=O)[O-]	-4%	94*	-8%
CC1CCN(S(=O)(=O)c2nnc(NC(=O)c3cccc(Cl)c3)s2)CC1	-70%	69*	?
